# Source: PubChem BioAssay AID2641 (National Center for Advancing Translational Sciences (NCATS), 2010)
# Where “and” joins values, the source holds several entries; their conditions need not be identical. Identical values can stand only once. Calls of active or inactive are those of the source. No rule for the calls is given here.
# Biological target: Lysosomal alpha-glucosidase (Homo sapiens) (UniProt P10253)
# Assay: qHTS Assay for Inhibitors of Human alpha-Glucosidase as a Potential Chaperone Treatment of Pompe Disease: Stabilizers of Alpha-Glucosidase Under Thermal Denaturation Conditions
# Conditions: Recombinant GAA thermal denaturation, residual activity over time, hits give high values; at 0.31 µM unless noted
# Excerpt: NIH Chemical Genomics Center [NCGC]
# NIH Molecular Libraries Probe Production centers Network [MLPCN]
# Assay Submitter (PI): Wei Zheng
# Alpha-glucosidase is responsible for hydrolysis of terminal, non-reducing 1,4-linked alpha-D-glucose residues with release of alpha-D-glucose. It is a lysosomal hydrolase that is required for the degradation of a small percentage (1-3%) of cellular glycogen in human. Deficiency of this enzyme results in glycogen-storage disease type II (GSDII), also referred to as Pompe disease, an autosomal recessive disorder. Structurally normal glycogen is accumulated in lysosomes and cytoplasm in affected patients, primarily in muscle tissues. Excessive glycogen storage within lysosomes may interrupt normal functioning of other organelles and leads to cellular injury. In turn, this leads to enlargement and dysfunction of the entire organ involved (eg, cardiomyopathy and muscle weakness).
# It has reported that the improper folding and trafficking of alpha-glucosidase resulting from the genetic mutations may account for a significant number of Pompe patients. […] We optimized this alpha-glucosidase assay in 1536-well plate format for identifying the novel small molecule inhibitors with the structures other than the sugar analogs in order to develop the new pharmacological chaperones.
# This assay involves heating purified alpha-glucosidase (Myozyme) in the presence of inhibitors to observe potential stabilization of the enzyme. This binding assay is an indirect measure of chaperone activity, as stabilization may imply proper folding and trafficking of the enzyme to its functional site. Alpha-glucosidase was pre-incubated with only DMSO or 50x IC50 of compound before being exposed to 68 °C heat inactivation. The heating was measured over time, and it was observed that untreated alpha-glucosidase lost more of its activity over time than enzyme treated with compounds.
# Temperature Denature Protocol for alpha-Glucosidase
# Assay buffer: 50 mM citric acid (titrated with potassium phosphate to pH 5.0), 0.01% Tween-20
# 1. Prepare 80X solution alpha-glucosidase solution (3.2 nM*80=[…]) in assay buffer.
# 2. Divide solution into separate 1.5 ml tubes.
# 3. For each compound, add 50X IC50:
# 50x IC50 1-DNJ […]
# 50x IC50 of the […]
# 4. Incubate 10 min RT after compound addition.
# 5. Distribute 10 ul from each tube into PCR tubes.
# 6. Time course of heating: Heat solutions at 68C for 60 min, taking a set of tubes out at 10, 20, 30, 45, and 60 min, while keeping one set on ice whole time.
# 7. After heating, take out tubes and place on ice for a minimum of 5 min.
# 8. Transfer 10 ul solution to 790 ul (1:80 dilution) buffer in 1.5 ml tube.
# 9. Vortex and take three 20 ul aliquots and put in 384 plate.
# 10. Add 20 ul substrate solution to each well (100 uM 4-methylumbelliferyl alpha-D-glucopyranoside).
# 12. Add 25 ul stop solution (1 M NaOH, 1 M glycine pH 10).
# 13. Detect the assay plate in a ViewLux plate reader (PerkinElmer) with Ex=365 nm and Em=440nm.
row,SMILES,residual activity vs control after 60 min heating
1,CC(=O)c1ccc(N2CCN(S(=O)(=O)c3ccc4c(c3)CC(=O)N4)CC2)cc1,909% (active) and 724% (active) and 584% (active)
2,O=Cc1ccc(N2CCN(S(=O)(=O)c3ccc4c(c3)CC(=O)N4)CC2)cc1,299% (active)
3,N#Cc1ccc(N2CCN(S(=O)(=O)c3ccc4c(c3)CC(=O)N4)CC2)cc1,480% (active)
4,O=C1Cc2cc(S(=O)(=O)N3CCN(c4ccc(C(=O)O)cc4)CC3)ccc2N1,302% (active)
5,OCC1NCC(O)C(O)C1O (stereo not drawn),421% [at 0.016 µM] (active)
6,O=C1Cc2cc(S(=O)(=O)N3CCN(c4ccc([N+](=O)[O-])cc4)CC3)ccc2N1,464% (active)
7,CC(=O)c1ccc(N2CCN(S(=O)(=O)c3cc4c(cc3Cl)NC(=O)C4)CC2)cc1,675% (active)
8,O=C1Cc2cc(S(=O)(=O)N3CCN(c4ccc(O)cc4)CC3)ccc2N1,170% (active)
